# Measurements from PubChem BioAssay.
# Where “and” joins values, the source holds several entries; their conditions need not be identical. Equal values may be shown once. Inconclusive results are not listed. Calls of active or inactive are those of the source.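 How the source made its calls, unless noted: active means normalized viability below 100% at a tested concentration; inactive means the rest.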
# Legend:
# [1] = growth inhibition of DIPG glioma cells, dose response, cell-based, JHH-DIPG-1, MIPE4.0, CellTiter-Glo, qHTS (AID 1347062; cut-off not given, nearly all actives have AC50 up to about 27 µM;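 on AC50: cells exposed to compound for two days before readout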); conditions: JHH-DIPG-1 viability, CellTiter-Glo ATP luminescence
# [2] = growth inhibition of DIPG glioma cells, dose response, cell-based, SU-DIPG-XIII, MIPE5.0, CellTiter-Glo, qHTS (AID 1347064; cut-off not given, nearly all actives have AC50 up to about 23 µM;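 on AC50: cells exposed to compound for 48 hours before the viability read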); conditions: SU-DIPG-XIII viability, CellTiter-Glo ATP luminescence
# [3] = SU-DIPG-VI glioma cell viability, MIPE4.0 library, CellTiter-Glo luminescence, qHTS (AID 1347066; cut-off not given, nearly all actives have AC50 up to about 30 µM;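 further: cells exposed to compound for 48 hours before readout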); conditions: CellTiter-Glo ATP luminescence
# [4] = JHH-DIPG-1 glioma cell viability, MIPE5.0 library, CellTiter-Glo luminescence, qHTS (AID 1347067; cut-off not given, nearly all actives have AC50 up to about 26 µM;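 further: cells exposed to compound for 48 hours before readout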); conditions: JHH-DIPG-1 glioma viability, CellTiter-Glo ATP luminescence
# [5] = SU-DIPG-XXV glioma cell viability, MIPE5.0 library, qHTS (AID 1347068; cut-off not given, nearly all actives have IC50 up to about 30 µM;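 on IC50: cells exposed to compound for 48 hours before viability readout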)
# [6] = sensitizers of A549 cells to miR-34 induction, primary screen, imaging, A549 dox-inducible miR-34, nuclei and caspase counts (AID 1347080;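 active means compounds whose cell count with miR-34 switched on is under 0.7 times the count with it off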); conditions: A549 miR-34 inducible, Hoechst nuclei count, 48 h
# [7] = survival rescue of mitochondrial mutant cells in low glucose, primary screen, MELAS cybrids, Rieske KO mouse fibroblasts, CellTiter-Glo (AID 1508586;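 active means mean z-score across replicates of 1.96 or higher in either the MELAS or the Rieske mutant cell line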;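 further: z relative to plate mean and SD of compound and empty wells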)
# [8] = growth inhibition of DIPG glioma cells, dose response, cell-based, SU-DIPG-IV, MIPE4.0, CellTiter-Glo, qHTS (AID 1347063; cut-off not given, nearly all actives have AC50 up to about 30 µM;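 further: compound exposure lasted 48 hours before the viability readout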); conditions: SU-DIPG-IV viability, CellTiter-Glo ATP luminescence
# [9] = liver-stage malaria parasite growth inhibition, primary screen, cell-based, HepG2, luciferase luminescence, HepG2 viability (AID 624349; in the data active means parasite load remaining mostly below about 12%, no sharp cut-off; inactive means mostly above about 10%;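 further: 100% = mean of DMSO negative control wells on the same plate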); conditions: P. berghei liver stage in HepG2, luciferase luminescence, concentration not given here; parasite load remaining: stronger effect = lower value; viability: measured here: HepG2 viability without parasites
# [10] = system: Hepatitis C virus NS3 helicase; assay: HCV NS3 helicase inhibitors, primary screen, biochemical, fluorescence polarization, LOPAC1280 library (AID 687035; in the data active means inhibition above about 37%); conditions: Purified HCV NS3 helicase, Cy5-dT15 ssDNA binding fluorescence polarization; stronger effect = higher value; concentration not given here
# [11] = Cy5 fluorescence quenching or enhancement artefacts, artefact control for HCV NS3 helicase inhibitor project, biochemical, LOPAC1280 (AID 687037; call rule not given here); conditions: Cy5-DNA-NS3h complex fluorescence interference counterscreen
# [12] = modifiers of HSF1 nuclear foci, imaging, Selleck Cancer Library (AID 1347162; in the data active means plate-normalised HSF1 focus index below about 0.46); conditions: human cells, at 10 µM; SSMD: measured here: HSF1 foci SSMD mean; cell count: measured here: cell number; plate-normalised HSF1 focus index: stronger effect = lower value
# [13] = phospholipid biosynthesis inhibitors in animal cells, primary screen, cell-based, LOPAC library, screen 4 (AID 1347384; call rule not given here); conditions: phospholipid biosynthesis inhibition screen, at 10 µM
# [14] = viability rescue of complex I mutant cybrids, primary screen, cell-based, galactose medium, ATP luminescence (AID 1645843;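 active means z-score of at least 1.8 in each of two replicates, scored against plate mean and spread of sample wells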;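 further: positive z means more ATP and so rescue of galactose-driven cybrid death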); conditions: complex I mutant cybrid cells, 72 h, stronger effect = higher value
# [15] = viability loss in pontine glioma line – cell-based, SU-DIPG-XXV, MIPE5.0, CellTiter-Glo, qHTS, dose response (AID 1347065; cut-off not given, nearly all actives have AC50 up to about 26 µM;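 further: cells exposed to compound for 48 hours before ATP readout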); conditions: CellTiter-Glo ATP luminescence
# [16] = ovarian cancer cell viability with rucaparib, profiling panel, oncology-focused library, rucaparib conditional (AID 1508598); conditions: patient-derived ovarian cancer cells, CellTiter-Glo viability, 144 h, stronger effect = lower value
# [17] = stronger effect = lower value, cell number ratio, induced over uninduced
# [18] = measured here: relative caspase fold change +Dox/-Dox
# [19] = measured here: total cells with miR-34 induction, stronger effect = lower value
# [20] = measured here: total cells without miR-34 induction
# [21] = MELAS cybrid survival, CellTiter-Glo 48 h, stronger effect = higher value
# [22] = Rieske KO mouse fibroblast survival, CellTiter-Glo 72 h
smiles,measurement,setting,value
Cc1ccc(-n2[nH]c(C)c(N=Nc3cccc(-c4cccc(C(=O)O)c4)c3O)c2=O)cc1C,outcome,[1],inactive
same,outcome,[2],inactive
same,AC50,[3],10.5 µM (active)
same,outcome,[4],inactive
same,outcome,[5],inactive
same,fold change,[6]; [17],0.913 (inactive)
same,fold change,[6]; [18],1.1
same,cell count,[6]; [19],6690
same,cell count,[6]; [20],7330
same,z-score,[7]; [21],-0.18 (inactive)
same,z-score,[7]; [22],-0.0982
COc1cc2c(cc1Cc1cccc(Cl)c1F)c(=O)c(C(=O)O)cn2[C@H](CO)C(C)C,outcome,[1],inactive
same,AC50,[3],20.9 µM (active)
same,AC50,[4],26.3 µM (active)
CNC1[C@@H](O)C(O[C@@H]2C(O)C(O[C@H]3O[C@H]([C@@H](C)NC)CC[C@H]3N)[C@@H](N)C[C@H]2N)OC[C@]1(C)O (stereo partly specified),outcome,[1],inactive
same,outcome,[8],inactive
same,outcome,[3],inactive
N#Cc1c(C2CCNCC2)cc(-c2c(O)cccc2OCC2CC2)nc1N,parasite load remaining,[9],29.7% (inactive)
same,viability,[9],88.8%
same,AC50,[1],23.5 µM (active)
same,AC50,[8],13.2 µM (active)
same,IC50,[5],20.9 µM (active)
CC(=O)N(C)C1(c2ccccc2)CCN(CCC[C@]2(c3ccc(Cl)c(Cl)c3)CCCN(C(=O)c3ccccc3)C2)CC1,AC50,[1],29.6 µM (active)
same,AC50,[8],26.4 µM (active)
same,AC50,[3],33.2 µM (active)
CC(O)[C@@H]1NC(=O)[C@H](CCCCN)NC(=O)[C@@H](Cc2c[nH]c3ccccc23)NC(=O)[C@H](Cc2ccccc2)NC(=O)[C@@H](NC(=O)[C@H](N)Cc2ccccc2)CSSC[C@@H](C(=O)N[C@H](CO)[C@@H](C)O)NC1=O (stereo partly specified),outcome,[1],inactive
same,outcome,[8],inactive
same,outcome,[3],inactive
CC(=O)Nc1sc2c(c1-c1nc3ccccc3s1)CNC2,AC50,[1],23.5 µM (active)
same,AC50,[8],20.9 µM (active)
same,outcome,[3],inactive
Nc1nc(N)c(N=O)c(OCC2CCCCC2)n1,inhibition,[10],-2% (inactive)
same,fluorescence ratio (interference),[11],0.9 (inactive)
same,AC50,[1],14.8 µM (active)
same,AC50,[8],4.69 µM (active)
same,AC50,[3],14.8 µM (active)
same,IC50,[5],14.8 µM (active)
same,fold change,[6]; [17],0.992 (inactive) and 0.824 (inactive)
same,fold change,[6]; [18],0.923 and 0.352
same,cell count,[6]; [19],8650 and 6730
same,cell count,[6]; [20],8720 and 8160
same,SSMD,[12],2.32
same,cell count,[12],6960
same,plate-normalised HSF1 focus index,[12],1.14 (inactive)
same,outcome,[13],inactive
same,z-score,[7]; [21],-0.213 (inactive)
same,z-score,[7]; [22],-2.45
same,z-score,[14],1.21 (inactive)
c1ccc(CNc2nc(N3CCOc4ccccc43)nc3c2CCCC3)cc1,outcome,[1],inactive
same,AC50,[2],16.6 µM (active)
CC(C)(C)NC(=O)Nc1cccc(Nc2ncc(F)c(NC(C)(C)CO)n2)c1,outcome,[1],inactive
same,outcome,[2],inactive
same,AC50,[15],4.68 µM (active)
same,outcome,[3],inactive
Cc1cc(Cl)ccc1OCCCC(=O)NO,outcome,[1],inactive
same,outcome,[5],inactive
same,fold change,[6]; [17],0.893 (inactive) and 0.9 (inactive)
same,fold change,[6]; [18],2.21 and 0.917
same,cell count,[6]; [19],6940 and 6970
same,cell count,[6]; [20],7770 and 7740
same,outcome,[13],inactive
same,z-score,[7]; [21],-0.389 (inactive)
same,z-score,[7]; [22],0.796
same,z-score,[14],0.555 (inactive)
CNc1nc(-c2ccc3c(N)n[nH]c3c2)cc(N2C[C@@H](C(=O)NC3CCCCC3)CC[C@H]2C)n1,AC50,[8],20.9 µM (active)
same,AC50,[2],18.6 µM (active)
same,AC50,[15],6.61 µM (active)
same,AC50,[4],14.8 µM (active)
same,viability,"[16]; at 0.000305 µM, OCI-C5x cells, with rucaparib 10 µM, 100% = cells with rucaparib alone",103% (inactive)
same,viability,"[16]; at 0.000305 µM, OCI-C5x cells, without rucaparib",113% (inactive)
same,viability,"[16]; at 0.000305 µM, OCI-P5x cells, with rucaparib 20 µM, 100% = cells with rucaparib alone",103% (inactive)
same,viability,"[16]; at 0.000305 µM, OCI-P5x cells, without rucaparib",106% (inactive)
same,viability,"[16]; at 0.00122 µM, OCI-C5x cells, with rucaparib 10 µM, 100% = cells with rucaparib alone",124% (inactive)
same,viability,"[16]; at 0.00122 µM, OCI-C5x cells, without rucaparib",115% (inactive)
same,viability,"[16]; at 0.00122 µM, OCI-P5x cells, with rucaparib 20 µM, 100% = cells with rucaparib alone",97.7% (active)
same,viability,"[16]; at 0.00122 µM, OCI-P5x cells, without rucaparib",102% (inactive)
same,viability,"[16]; at 0.00488 µM, OCI-C5x cells, with rucaparib 10 µM, 100% = cells with rucaparib alone",116% (inactive)
same,viability,"[16]; at 0.00488 µM, OCI-C5x cells, without rucaparib",111% (inactive)
same,viability,"[16]; at 0.00488 µM, OCI-P5x cells, with rucaparib 20 µM, 100% = cells with rucaparib alone",100% (inactive)
same,viability,"[16]; at 0.00488 µM, OCI-P5x cells, without rucaparib",104% (inactive)
same,viability,"[16]; at 0.0195 µM, OCI-C5x cells, with rucaparib 10 µM, 100% = cells with rucaparib alone",119% (inactive)
same,viability,"[16]; at 0.0195 µM, OCI-C5x cells, without rucaparib",115% (inactive)
same,viability,"[16]; at 0.0195 µM, OCI-P5x cells, with rucaparib 20 µM, 100% = cells with rucaparib alone",92.7% (active)
same,viability,"[16]; at 0.0195 µM, OCI-P5x cells, without rucaparib",96.7% (active)
same,viability,"[16]; at 0.0781 µM, OCI-C5x cells, with rucaparib 10 µM, 100% = cells with rucaparib alone",117% (inactive)
same,viability,"[16]; at 0.0781 µM, OCI-C5x cells, without rucaparib",120% (inactive)
same,viability,"[16]; at 0.0781 µM, OCI-P5x cells, with rucaparib 20 µM, 100% = cells with rucaparib alone",102% (inactive)
same,viability,"[16]; at 0.0781 µM, OCI-P5x cells, without rucaparib",98.2% (active)
same,viability,"[16]; at 0.313 µM, OCI-C5x cells, with rucaparib 10 µM, 100% = cells with rucaparib alone",107% (inactive)
same,viability,"[16]; at 0.313 µM, OCI-C5x cells, without rucaparib",113% (inactive)
same,viability,"[16]; at 0.313 µM, OCI-P5x cells, with rucaparib 20 µM, 100% = cells with rucaparib alone",91% (active)
same,viability,"[16]; at 0.313 µM, OCI-P5x cells, without rucaparib",91.1% (active)
same,viability,"[16]; at 1.25 µM, OCI-C5x cells, with rucaparib 10 µM, 100% = cells with rucaparib alone",112% (inactive)
same,viability,"[16]; at 1.25 µM, OCI-C5x cells, without rucaparib",122% (inactive)
same,viability,"[16]; at 1.25 µM, OCI-P5x cells, with rucaparib 20 µM, 100% = cells with rucaparib alone",90% (active)
same,viability,"[16]; at 1.25 µM, OCI-P5x cells, without rucaparib",93.4% (active)
same,viability,"[16]; at 5 µM, OCI-C5x cells, with rucaparib 10 µM, 100% = cells with rucaparib alone",67.5% (active)
same,viability,"[16]; at 5 µM, OCI-C5x cells, without rucaparib",155% (inactive)
same,viability,"[16]; at 5 µM, OCI-P5x cells, with rucaparib 20 µM, 100% = cells with rucaparib alone",22.3% (active)
same,viability,"[16]; at 5 µM, OCI-P5x cells, without rucaparib",84.2% (active)
CN(C)C(=O)[C@H](O)[C@H](Cc1ccccc1)NC(=O)c1cc2cc(Cl)ccc2[nH]1,AC50,[8],4.18 µM (active)
same,outcome,[2],inactive
same,outcome,[15],inactive
same,outcome,[4],inactive
same,outcome,[5],inactive
same,fold change,[6]; [17],0.925 (inactive)
same,fold change,[6]; [18],1.42
same,cell count,[6]; [19],8280
same,cell count,[6]; [20],8950
same,outcome,[13],inactive
same,z-score,[14],3.02 (active)
COCCCc1sc(-c2ccccc2)nc1C(=O)Nc1ccccc1-c1nc2cc(CN3CCCC3)cnc2s1,AC50,[2],9.1 µM (active)
same,AC50,[15],12.9 µM (active)
Cn1cc(-c2cnn3c(N)c(Br)c([C@@H]4CCCNC4)nc23)cn1,AC50,[8],2.09 µM (active)
same,outcome,[4],inactive
C[C@]1(CO)CN(c2cc(C(=O)Nc3ccc4c(c3)-c3c(c(C(N)=O)nn3-c3ccc(F)cc3)CC4)c(Cl)cn2)C[C@@]1(C)CO,AC50,[8],2.09 µM (active)
COC[C@H](c1ccc(C(F)(F)F)cc1)N1CCN(C2(C)CCN(C(=O)c3c(C)ncnc3C)CC2)C[C@H]1C,AC50,[8],11.8 µM (active)
same,outcome,[3],inactive
NC(=O)c1cccc2[nH]c(-c3ccc([C@H]4CCCN4)cc3F)nc12,outcome,[8],inactive
same,outcome,[3],inactive
same,outcome,[5],inactive
